Laboratory results: PubChem BioAssay (EPA / NIEHS)
Active and inactive are the calls of the source. How the source made its calls: active means hit-call score of the fitted dose curve at least 0.9, where 1 is the maximum; inactive means score below 0.9.

Read-out: Thrombomodulin, THBD (gene 7056)
Test: BSK_CASM3C_Thrombomodulin: BioMAP Diversity Plus: CASM3C Assay for Thrombomodulin Biomarker Activity (AID 2283051);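 further: thrombomodulin protein level measured by ELISA 24 h after dosing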
Conditions: primary human coronary artery smooth muscle cells; actives raise or lower the signal

Compound	outcome	AC50
Oc1ccccc1	inactive	
COc1cc(C(=O)NC2CCN(C)CC2)ccc1Nc1ncc2c(n1)N(C1CCCC1)CC(F)(F)C(=O)N2C	inactive	
C[C@]12CC[C@@H]3c4ccc(O)cc4CC[C@H]3[C@@H]1CCC2=O	inactive	
CN(C)C(=O)C1(N2CCCCC2)CCN(CC[C@@]2(c3ccc(Cl)c(Cl)c3)CN(C(=O)c3ccccc3)CCO2)CC1		34.7 µM (active)
CN(C)c1ccc(C(=C2C=CC(=[N+](C)C)C=C2)c2ccc(N(C)C)cc2)cc1	inactive	
O=C(O)Cn1c(=O)n(Cc2ccc(Br)cc2F)c(=O)c2ccc(Cl)cc21	inactive	
CCCCCCCCOC(=O)c1cc(O)c(O)c(O)c1		0.282 µM (active)
O=C(OCCCCCCOC(=O)c1ccccc1)c1ccccc1		15.9 µM (active)
O=C(O)c1ccccc1C(=O)OCc1ccccc1	inactive	
Cc1ccc2oc(CN(Cc3ccccc3)C(=O)Nc3c(F)cc(F)cc3F)c(-c3ccc(Cl)cc3)c2c1	inactive	
Cc1oc2c(NC(=O)c3c(Cl)cccc3Cl)cccc2c1C(C)(C)O		26.5 µM (active)
c1ccc2n[nH]nc2c1	inactive	
CC[C@@H]1C[C@H](N(Cc2cc(C(F)(F)F)cc(C(F)(F)F)c2)C(C)=O)c2cc(C(F)(F)F)ccc2N1C(=O)OC(C)C	inactive	
CO[C@H]1/C=C/O[C@@]2(C)Oc3c(C)c(O)c4c(O)c(c(/C=N/N5CCN(C)CC5)c(O)c4c3C2=O)NC(=O)/C(C)=C\C=C\[C@H](C)[C@H](O)[C@@H](C)[C@@H](O)[C@@H](C)[C@H](OC(C)=O)[C@@H]1C	inactive	
O=C(O)c1ccccc1-n1cc(C(=O)O)c(=O)c2cc(Nc3c(F)cc(F)cc3Cl)c(Cl)cc21	inactive	
COc1cccc([C@H](O)C2CCN(CCc3ccc(F)cc3)CC2)c1OC	inactive	
CC1(C)NC(=O)N(c2ccc([N+](=O)[O-])c(C(F)(F)F)c2)C1=O	inactive	
CC/C(=C(/CC)c1ccc(O)cc1)c1ccc(O)cc1	inactive	
CCCCCCCCCCCO	inactive	

Compound	outcome	AC50
Cc1cc(F)ccc1-c1cc(N2CC[C@@H](O)[C@H]2CO)ncc1N(C)C(=O)C(C)(C)c1cc(C(F)(F)F)cc(C(F)(F)F)c1	inactive	
Cc1cn([C@H]2C[C@H](N=[N+]=[N-])[C@@H](CO)O2)c(=O)[nH]c1=O	inactive	
CCCCCCCC[Si](OCC)(OCC)OCC	inactive	
O=C(O)Cc1cc(I)c(Oc2ccc(O)c(I)c2)c(I)c1	inactive	
CN1C(=O)CC[C@H]1c1cccnc1	inactive	
CCCC(=O)OCCC(C)C	inactive	
Cc1occc1C(=O)Nc1ccc(C(=O)N2CCC(F)(F)/C(=C\C(=O)N3CCC(N4CCCCC4)CC3)c3ccccc32)cc1	inactive	
O=C1O[C@H]([C@@H](O)CO)C(O)=C1O	inactive	
NC(=O)c1nc(-c2cccc(-c3cc(F)ccc3OCC(F)(F)C(F)(F)F)c2)n[nH]1	inactive	
CC(C)(C)c1csc(-c2cc3cc(OCc4ccccc4CC(=O)O)ccc3o2)n1	inactive	
O=C(Nc1ccc(Cl)cc1)Nc1ccc(Cl)c(Cl)c1	inactive	
CC(C)(O)c1ccc(CNC(=O)c2cccnc2Oc2ccc3nonc3c2)cc1	inactive	
c1ccc(C[n+]2cccc3ccccc32)cc1	inactive	
O=C=NCCCCCCN=C=O	inactive	
CCOC(=O)O[C@H](C)OC(=O)c1ccc2c(c1)cc(C(=O)NC1CCN(C(C)C)CC1)n2Cc1cc(-c2ccc(Cl)s2)on1		9.19 µM (active)
O=c1[nH]sc2ccccc12		4.73 µM (active)
OC12N=C(c3ccccc3)SC1Cc1cc(Cl)ccc12 (stereo not given)	inactive	
Cc1cccc2ccccc12	inactive	

Read-out: Tissue Factor, F3 (gene 2152)
Test: BSK_CASM3C_TissueFactor: BioMAP Diversity Plus: CASM3C Assay for Tissue Factor Biomarker Activity (AID 2283052);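 further: cell surface tissue factor protein level read by ELISA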
Conditions: primary human coronary artery smooth muscle cells; actives raise or lower the signal

Compound	outcome	AC50
Oc1ccccc1	inactive	
COc1cc(C(=O)NC2CCN(C)CC2)ccc1Nc1ncc2c(n1)N(C1CCCC1)CC(F)(F)C(=O)N2C		14.2 µM (active)
C[C@]12CC[C@@H]3c4ccc(O)cc4CC[C@H]3[C@@H]1CCC2=O	inactive	
CN(C)C(=O)C1(N2CCCCC2)CCN(CC[C@@]2(c3ccc(Cl)c(Cl)c3)CN(C(=O)c3ccccc3)CCO2)CC1		31 µM (active)
CN(C)c1ccc(C(=C2C=CC(=[N+](C)C)C=C2)c2ccc(N(C)C)cc2)cc1		1.49 µM (active)
O=C(O)Cn1c(=O)n(Cc2ccc(Br)cc2F)c(=O)c2ccc(Cl)cc21	inactive	
CCCCCCCCOC(=O)c1cc(O)c(O)c(O)c1	inactive	
O=C(OCCCCCCOC(=O)c1ccccc1)c1ccccc1	inactive	
O=C(O)c1ccccc1C(=O)OCc1ccccc1	inactive	
Cc1ccc2oc(CN(Cc3ccccc3)C(=O)Nc3c(F)cc(F)cc3F)c(-c3ccc(Cl)cc3)c2c1	inactive	
Cc1oc2c(NC(=O)c3c(Cl)cccc3Cl)cccc2c1C(C)(C)O		29.4 µM (active)
c1ccc2n[nH]nc2c1	inactive	
CC[C@@H]1C[C@H](N(Cc2cc(C(F)(F)F)cc(C(F)(F)F)c2)C(C)=O)c2cc(C(F)(F)F)ccc2N1C(=O)OC(C)C	inactive	
CO[C@H]1/C=C/O[C@@]2(C)Oc3c(C)c(O)c4c(O)c(c(/C=N/N5CCN(C)CC5)c(O)c4c3C2=O)NC(=O)/C(C)=C\C=C\[C@H](C)[C@H](O)[C@@H](C)[C@@H](O)[C@@H](C)[C@H](OC(C)=O)[C@@H]1C	inactive	
O=C(O)c1ccccc1-n1cc(C(=O)O)c(=O)c2cc(Nc3c(F)cc(F)cc3Cl)c(Cl)cc21	inactive	
COc1cccc([C@H](O)C2CCN(CCc3ccc(F)cc3)CC2)c1OC	inactive	
CC1(C)NC(=O)N(c2ccc([N+](=O)[O-])c(C(F)(F)F)c2)C1=O	inactive	
CC/C(=C(/CC)c1ccc(O)cc1)c1ccc(O)cc1		11 µM (active)
CCCCCCCCCCCO	inactive	

Compound	outcome	AC50
Cc1cc(F)ccc1-c1cc(N2CC[C@@H](O)[C@H]2CO)ncc1N(C)C(=O)C(C)(C)c1cc(C(F)(F)F)cc(C(F)(F)F)c1		22 µM (active)
Cc1cn([C@H]2C[C@H](N=[N+]=[N-])[C@@H](CO)O2)c(=O)[nH]c1=O	inactive	
CCCCCCCC[Si](OCC)(OCC)OCC	inactive	
O=C(O)Cc1cc(I)c(Oc2ccc(O)c(I)c2)c(I)c1	inactive	
CN1C(=O)CC[C@H]1c1cccnc1	inactive	
O=c1c(-c2ccc(O)cc2)coc2cc(O)cc(O)c12	inactive	
CCCC(=O)OCCC(C)C	inactive	
Cc1occc1C(=O)Nc1ccc(C(=O)N2CCC(F)(F)/C(=C\C(=O)N3CCC(N4CCCCC4)CC3)c3ccccc32)cc1	inactive	
O=C1O[C@H]([C@@H](O)CO)C(O)=C1O	inactive	
NC(=O)c1nc(-c2cccc(-c3cc(F)ccc3OCC(F)(F)C(F)(F)F)c2)n[nH]1	inactive	
CC(C)(C)c1csc(-c2cc3cc(OCc4ccccc4CC(=O)O)ccc3o2)n1	inactive	
O=C(Nc1ccc(Cl)cc1)Nc1ccc(Cl)c(Cl)c1		9.41 µM (active)
CC(C)(O)c1ccc(CNC(=O)c2cccnc2Oc2ccc3nonc3c2)cc1	inactive	
c1ccc(C[n+]2cccc3ccccc32)cc1	inactive	
O=C=NCCCCCCN=C=O	inactive	
CCOC(=O)O[C@H](C)OC(=O)c1ccc2c(c1)cc(C(=O)NC1CCN(C(C)C)CC1)n2Cc1cc(-c2ccc(Cl)s2)on1		7.43 µM (active)
O=c1[nH]sc2ccccc12		28 µM (active)
OC12N=C(c3ccccc3)SC1Cc1cc(Cl)ccc12 (stereo not given)	inactive	
Cc1cccc2ccccc12	inactive	
